Data reported in PubChem BioAssay (NCI).
The panel holds about 79,000 compounds, 15% with a hit somewhere; the sample as a whole holds those more often. Unmarked numbers belong to inactive results. The source made the active and inactive calls. Rule as the data show it: active = growth inhibition above about 70%; inactive = the rest.

Key:
[1] = NCI Yeast Anticancer Drug Screen. Data for the rad50 strain (AID 155);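 also: 0% = growth of vehicle-only cultures of the same strain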; conditions: S. cerevisiae rad50 strain growth inhibition; at 50.0 µM; hits give high values
Outline: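 Vehicle-treated cultures provide the reference for the growth inhibition reported for compound-exposed, repair-deficient yeast.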

[2] = NCI Yeast Anticancer Drug Screen. Data for the mec2-1 strain (AID 157); conditions: S. cerevisiae mec2-1 strain, at 50.0 µM, hits give high values
Outline: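 Strain: mec2-1 (DNA repair/cell cycle alteration). Compound exposure, then growth measured; inhibition expressed relative to vehicle.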

[3] = NCI Yeast Anticancer Drug Screen. Data for the sgs1 mgt1 strain (AID 161);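 also: 0% = growth of cultures given vehicle only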; conditions: S. cerevisiae sgs1 mgt1 strain, at 50.0 µM, hits give high values
Outline: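 Read-out: growth inhibition vs vehicle controls. Cells: mutant yeast strain deficient in DNA damage repair.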

[4] = NCI Yeast Anticancer Drug Screen. Data for the cln2 rad14 strain (AID 165);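 also: 0% = growth equal to vehicle treated cultures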; conditions: S. cerevisiae cln2 rad14 strain, at 50.0 µM, hits give high values
Outline: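 Compounds are applied to the cln2 rad14 yeast strain, and growth is then compared with that of vehicle-treated cultures to give inhibition.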

[5] = NCI Yeast Anticancer Drug Screen. Data for the bub3 strain (AID 167); conditions: S. cerevisiae bub3 mutant strain, at 50.0 µM, hits give high values
Outline: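 Mutant yeast screening strain plus compound; vehicle-treated cultures serve as the 0% inhibition reference.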

[6] = NCI Yeast Anticancer Drug Screen. Data for the mlh1 rad18 strain (AID 175); conditions: S. cerevisiae mlh1 rad18 strain growth inhibition; at 50.0 µM; hits give high values
Outline: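 Read-out is yeast growth inhibition, calculated against vehicle-only controls. The compound was applied to a strain engineered with DNA damage repair alterations.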

Row | Compound | growth inhibition [1] | growth inhibition [2] | growth inhibition [3] | growth inhibition [4] | growth inhibition [5] | growth inhibition [6]
1 | O=NNc1ccnc(-c2cc(NN=O)ccn2)c1 | 22.2% | 16.4% | 6.3% | -0.9% | -12.5% | 34%
2 | O=C(c1ccc(Cl)cc1Cl)C(CS(=O)(=O)O)CS(=O)(=O)O | -20.9% | -27.2% | -5.8% | -49.4% | -5.6% | -1.1%
3 | CC(=O)NNC(=O)c1ccc(Br)cc1 | 1.3% | -16.4% | 0.5% | -3.2% | 21.6% | -1.05%
4 | COc1cc(/C=C/C(=O)NCCCCN)ccc1O | 19.6% | 8.9% | 21.8% | 9.6% | 13% | 19.7%
5 | CC(c1ccccc1)c1ccc2ccccc2c1C(=O)O (configuration not stated) | 39.8% | 43.2% | 42.6% | 82% (active) | 29.6% | 64.8%
6 | CC(C)OC(=O)Nc1cccc(NC(=O)OCCCl)c1 | 7.1% | -3.65% | 9.15% | -9.85% | -8.8% | -7.1%
7 | CC1CC[N+](C)([B-](F)(F)F)CC1 (configuration not stated) | 0.85% | 1.85% | 11.5% | -31.1% | 2.45% | 11.1%
8 | Nc1cc(N)nc(S(=O)(=O)O)n1 | -5.75% | -12.9% | -4.7% | -25.9% | 3.6% | -12.9%
9 | COC(=O)C1(c2ccccc2)Cc2ccccc2-c2ccccc21 (configuration not stated) | -24.1% | -9.5% | -10.2% | -16.3% | 26.1% | -17%
10 | O=C(O)CCCCn1cnc2c(=S)nc[nH]c21 | -6.1% | -5.85% | -13.7% | -7.3% | -44% | -5%
11 | O=C1OC(c2cccc(Cl)c2)=N/C1=C\c1ccccc1 | 13.9% | 2.85% | 13.5% | 14.8% | 10.9% | -5.05%
12 | CSc1ccc(/C=C/c2ccnc3ccccc23)cc1 | 11.8% | 14.8% | 20.7% | -12.3% | 4.7% | 7.95%
13 | c1cc(Cc2ccsc2)cs1 | -8.2% | 4.1% | -4.5% | -7.1% | -11.7% | -10.8%
14 | Cc1ccc(C)c(NC(=O)/C=N/O)c1 | 1% | -5.95% | 18.5% | 12.4% | 2.3% | 1%
15 | CC(OC(=O)Nc1ccccc1)c1ccccc1 (configuration not stated) | 37.2% | 7.9% | 11.9% | 9.9% | 9.2% | 17.4%
16 | COc1ccc(-c2cc(=O)c3cc(C)c(C)c(C(=O)O)c3o2)cc1 | -10.5% | -2.95% | -5.4% | 10.8% | -8.7% | 0.75%
17 | CCc1ccc(OC(C)=O)cc1 | 12.5% | 10.6% | -13.2% | -21.7% | 6.6% | 15.6%
18 | O=C(O)COc1cc2c(cc1Cc1ccc3c(c1)OCO3)OCO2 | 2.5% | 13.1% | 0.25% | 1.15% | 10.3% | 8.35%
19 | CCCCCCCCCCCC(=O)Nc1ccc(N(C)C(C)=O)cc1 | -14.4% | -3.95% | -9.1% | -1.35% | 7.2% | -10.1%
20 | O=[N+]([O-])c1ccc(Nc2ccccc2)nc1 | -22.7% | -35.5% | 7.35% | 2.7% | -5.5% | -5.05%
21 | CN(CCC(=O)c1ccc2ccccc2c1)Cc1ccccc1 | 16.4% | 3% | 27.4% | -1.45% | 8% | 20.7%

Row | Compound | growth inhibition [1] | growth inhibition [2] | growth inhibition [3] | growth inhibition [4] | growth inhibition [5] | growth inhibition [6]
22 | O=C(/C=C/c1ccncc1)c1ccccc1 | 0.4% | -9.3% | -1.85% | 11.9% | -12.9% | 1.75%
23 | O=C(Cc1ccccc1)N(Cc1ccccc1)Cc1ccccc1 | 96.8% (active) | 98.7% (active) | 98.8% (active) | 91.9% (active) | 92.4% (active) | 97.9% (active)
24 | CCCc1ncc(C[n+]2ccccc2C)c(N)n1 | 11.8% | -15.1% | 23.2% | 25.4% | 10.7% | 8.25%
25 | CCOC(=O)C(NC(=O)CC)(Nc1ccccc1OC)C(F)(F)F (configuration not stated) | -40.9% | -28.6% | -28.6% | -17.3% | -25.2% | -31.5%
26 | Cc1cc(C)cc(C(=O)N=C(c2ccncc2)c2nc(-c3ccccc3)oc2O)c1 | -3.3% | 13.9% | -16.6% | -12.4% | 3.15% | -1.3%
27 | O=P(c1ccccc1)(c1ccccc1)c1ccccc1OCc1cccc(COc2ccccc2P(=O)(c2ccccc2)c2ccccc2)n1 | -7.05% | -7.5% | -11.7% | -21.9% | -2.6% | 31.1%
28 | CSCCCCCCSC | -0.1% | 5.1% | -2.75% | -27.8% | -5.35% | 5.9%
29 | COc1c2c(c(OC)c3c1C(=O)c1ccccc1C3=O)CC=CC2 | -10.6% | 4.7% | -15.4% | -14.7% | -4% | -4.3%
30 | CC1SCC(C)(C)NC1=O (configuration not stated) | 3.85% | 5.15% | -3.95% | -8.5% | 5.7% | 0.55%
31 | CCOc1ccc(N=c2ccn3ccccc3c2)cc1 | -2.05% | -10.3% | -24.2% | -24.4% | 8.75% | -28.5%
32 | Cc1cc(C)n(/N=C/c2ccccc2[N+](=O)[O-])c(=O)c1C#N | 4.65% | 9.4% | -2.75% | -0.25% | -2.35% | -6.85%
33 | N#CC(c1ccccc1)C(C#N)c1ccc(Cl)cc1 (configuration not stated) | 5.75% | 16.2% | -1.35% | -98.5% | 22.4% | 3.8%
34 | COc1nc2c(c(O)c(C)c(=O)n2OC2OCC(OC(C)=O)C(OC(C)=O)C2OC(C)=O)c(=O)n1C (configuration not stated) | -0.15% | -19.4% | -30.6% | -1.85% | -10.3% | -20.8%
35 | O=C(O)c1ccc2ccccc2c1C(=O)O | 6.4% | -1.6% | 0.25% | -6.55% | -2.2% | -1.7%
36 | Cc1n[nH]c(=S)n1N | -9.4% | -1.9% | -24.4% | -25.9% | -14.5% | -3.5%
37 | O=C1ON(c2ccccc2)C(c2cccc(Cl)c2)N1c1ccccc1 (configuration not stated) | 14.1% | -2.85% | -3.95% | 3.25% | 9.25% | -16.1%
38 | CCOC(=O)/C(C#N)=C/c1ccccc1OC | 35.6% | 38.9% | 31.9% | 10.5% | 47.5% | 47.5%
39 | O=C(O)CS(=O)(=O)CC(=O)O | -10.3% | -11.4% | -10.2% | -6.65% | -23.4% | -12.1%
40 | Oc1cc(O)c2c(c1)O[C@@H](c1ccc(O)c(O)c1)[C@H](O)C2 | 5.75% | -37.4% | 0.2% | 6.15% | -12.7% | 7.55%
41 | CCC1(CCC(C)C)C(=O)NC(=Nc2ccccc2)N(c2ccccc2)C1=O (configuration not stated) | 18.7% | 7.95% | -0.65% | 1.55% | 4.45% | 10.1%
42 | O=C(CO)C(O)C(O)C(O)CO (configuration not stated) | 1.65% | -9.75% | -7.45% | 8.75% | 19.9% | 0.95%
